About 83,000 compounds went through this panel and 20% of them were active in at least one assay; those are over-represented in the sample as a whole.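 Compound tested at a single concentration for 48 hours in 96-well plates; a percent growth value below 10 was scored as active.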 Active and inactive are the calls of the source.
Columns and labels:
Experiment in all cases: NCI-60 one-dose screen, 48 h (100 = growth as untreated, 0 = no growth, -100 = all killed)
Settings in all cases: 10 µM unless noted
[1] = system: T-47D breast
[2] = system: BT-549 breast
[3] = system: MDA-MB-435 melanoma
[4] = system: SW-620 colon
[5] = system: MCF7 breast
[6] = system: HCT-116 colon
[7] = system: HCC-2998 colon
[8] = system: KM12 colon

Measured: growth

Oc1ccc(CSc2nnc(-c3cnccn3)o2)c2cccnc12
inactive: [1] 18.5% | [2] 31.7% | [3] 13.1% | [4] 12.9% | [6] 14.5% | [7] 13.2% | [8] 12.5%
active: [5] 5.44%

O=C(NCCNc1cc(-c2cn(-c3ccccc3)nc2-c2cccc(O)c2)ccn1)Nc1ccc(Cl)c(C(F)(F)F)c1
active: [7] -77.7%
inactive: [1] 67.3% | [2] 98% | [3] 52.8% | [4] 46.8% | [5] 10.4% | [6] 50.6% | [8] 37.9%

O=c1c2c(O)cccc2oc2c3c(cc(O)c12)O[C@H]1OC=C[C@@H]31
active: [5] 8.3%
inactive: [1] 57.4% | [2] 95.2% | [3] 83.3% | [4] 78.1% | [6] 86.6% | [7] 63.8% | [8] 82.4%

COc1ccc2c(C3=C(c4c[nH]c5ccccc45)C(=O)N(O)C3=O)coc2c1
inactive: [1] 40.6% | [2] 118% | [3] 107% | [4] 98.6% | [5] 44.5% | [6] 93.1% | [7] 103% | [8] 97.6%

O=C(NNc1nc2cc(F)c(F)cc2n2cccc12)c1ccncn1
inactive: [1] 15.1% | [2] 28.7% | [3] 33% | [4] 23.5% | [6] 20.4% | [7] 53.3% | [8] 21.4%
active: [5] 6%

COc1ccc(-c2nc3cc(Cl)c(Cl)cc3n2CC(=O)N=Nc2c(O)[nH]c3ccc(Br)cc23)cc1
active: [1] -52.7% | [2] 3.05% | [3] -59.1% | [4] -54.6% | [5] -11.6% | [6] -31.5% | [7] -25.9% | [8] 5.77%

COc1cc(C(=O)c2cc(C(C)=O)c3c4ccccc4ccn23)cc(OC)c1OC
active: [3] 5.4%
inactive: [1] 24.8% | [2] 59% | [4] 44.5% | [5] 34.2% | [6] 42.2% | [7] 62.9% | [8] 43.9%

CN(C)C(=O)c1ccccc1-n1cnc2ccccc2c1=O
inactive: [1] 99.2% | [2] 117% | [3] 95% | [4] 102% | [5] 96.4% | [6] 100% | [7] 99.9% | [8] 101%

Cc1nn(-c2ccc(Br)cc2)c2nc(CCl)[nH]c(=O)c12
inactive: [1] 91.5% | [2] 101% | [3] 103% | [4] 110% | [5] 82.3% | [6] 98.3% | [7] 105% | [8] 83.6%

CCCCCCNC(=O)Oc1ccc(/C(=C(/C)c2ccc(Cl)cc2)c2ccc(OCCN3CCCC3)cc2)cc1
inactive: [1] 41% | [2] 71.6% | [3] 51.6% | [7] 37.1% | [8] 29.7%
active: [4] -30.7% | [5] -41.8% | [6] -43.9%

CS(=O)c1nccc(-c2c(-c3ccc(F)c(OCCc4ccc(F)cc4)c3)nc3sccn23)n1 (configuration not stated)
inactive: [2] 92.8% | [3] 99.5% | [7] 17.8% | [8] 78.3%
active: [1] -41.9% | [4] -5.23% | [5] -46.4% | [6] -59.9%

CC[C@@](C)(NC(=O)C(C)(C)NC(=O)[C@@H](NC(=O)[C@@H]1CCCN1C(=O)C(C)(C)NC(=O)[C@H](CC(C)C)NC(=O)CNC(=O)C(C)(C)NC(=O)[C@@H](NC(=O)C(C)(C)NC(=O)[C@H](CCC(N)=O)NC(=O)[C@H](C)NC(=O)C(C)(C)NC(=O)[C@H](C)NC(=O)C(C)(C)NC(=O)[C@H](C)NC(=O)C(C)(C)NC(C)=O)C(C)C)C(C)C)C(=O)N[C@@H](CCC(N)=O)C(=O)N[C@@H](CCC(N)=O)C(=O)N[C@H](CO)CC1CCCCC1
active: [2] -74.3% [5 µM] | [5] 8.62% [5 µM]
inactive: [1] 12.2% [5 µM] | [3] 12.4% [5 µM] | [4] 49.1% [5 µM] | [6] 12.4% [5 µM] | [7] 28.9% [5 µM] | [8] 34.8% [5 µM]

COc1cc(-c2noc(C[C@@H](NC(=O)OCc3ccccc3)C(C)C)n2)cc(OC)c1OC
inactive: [1] 90.2% | [2] 105% | [3] 106% | [4] 98.5% | [5] 87.3% | [6] 101% | [7] 103% | [8] 105%

CSc1nccc(-c2c(-c3ccc(F)c(OCc4ccc(F)cc4)c3)nc3sccn23)n1
inactive: [1] 65.9% | [2] 71.3% | [3] 59.7% | [4] 48.9% | [5] 65% | [6] 51.3% | [7] 93.4% | [8] 80.1%

O=C1c2c(c3c4cc(O)ccc4oc3c3[nH]c4ccccc4c23)C(=O)N1O
inactive: [7] 34.6%
active: [1] -17% | [2] -9.43% | [3] -13.8% | [4] 4.5% | [5] 6.15% | [6] -45.8% | [8] -17.2%

C/C(=N\NC(=S)Nc1ccc(Br)cc1)c1cc2ccccc2oc1=O
active: [2] 8.5% | [5] 6.49% | [8] 0.612%
inactive: [1] 43.1% | [3] 11.4% | [4] 27.7% | [6] 16.3% | [7] 29.8%

C/C(=C(/C)C1CC1CCN(C(=O)c1ccc([N+](=O)[O-])cc1)S(=O)(=O)c1ccc(C)cc1)C1CCCCC1 (configuration not stated)
inactive: [1] 77.3% | [2] 136% | [3] 99.4% | [4] 96.7% | [5] 86.9% | [6] 89.9% | [7] 112% | [8] 89.6%

Oc1ccccc1-c1nnc(SCc2ccc(O)c3ncccc23)n1-c1ccccc1
inactive: [2] 25.2% | [3] 14.4% | [4] 14.9% | [6] 12.6% | [7] 29% | [8] 15.4%
active: [1] 6.93% | [5] 3.11%

O=C1CC2(CCOCC2)Oc2ncccc21
active: [4] -54.6%
inactive: [1] 70.6% | [2] 105% | [3] 81.2% | [5] 12.7% | [6] 29% | [7] 25.1% | [8] 12.1%

NS(=O)(=O)c1ccc(Nc2nc(N/N=C/c3ccc([N+](=O)[O-])cc3)nc(Nc3ccccc3)n2)cc1
active: [5] 9.76%
inactive: [1] 14.1% | [2] 18.5% | [3] 33.2% | [4] 18.2% | [6] 16.5% | [7] 19.6% | [8] 37.5%

C=CCn1c(SCC(=O)Nc2cccc(C(=O)/C=C/c3ccc(OC)c(OC)c3)c2)nc2ccccc2c1=O
inactive: [1] 79.9% | [2] 97.7% | [3] 101% | [4] 74.4% | [5] 45.4% | [6] 55.6% | [7] 100% | [8] 91.8%

COc1ccc(Cn2cc3c(c2-c2cc(OC)c(OC)c(OC)c2)CCCc2cnoc2-3)cc1N
active: [3] -45.3%
inactive: [1] 51.5% | [2] 68.2% | [4] 29.6% | [5] 15.2% | [6] 24.1% | [7] 49% | [8] 26.1%

COc1ccc(NC(=O)[C@H](C)NC(=O)OC(C)(C)C)cc1C(=O)Nc1cccc(-c2cc(=O)c3c(OC)c(OC)c(OC)cc3o2)c1
active: [1] -24.7% | [2] -85% | [3] 7.35% | [4] -25.6% | [5] -9.71% | [6] -61.7% | [7] -60.8% | [8] -36.4%

CC1(C)CC[C@]2(C(=O)N3CCCN(CC#N)CC3)CC[C@]3(C)C(=CC[C@@H]4[C@@]5(C)CC[C@H](O)C(C)(C)[C@@H]5CC[C@]43C)[C@H]2C1
active: [5] 5.68% | [6] -47.6%
inactive: [1] 52.1% | [2] 61.4% | [3] 59.8% | [4] 27.8% | [7] 71.2% | [8] 54.1%

C=C(C)[C@@H]1CC[C@]2(C)[C@H](CC=C3[C@@H]4CC(C)(C)CC[C@]4(C(=O)NCC#CCN4CCN(C)CC4)CC[C@]32C)[C@@]1(C)CCC#N
inactive: [1] 61.7% | [2] 69.3% | [3] 24.2% | [4] 43.8% | [5] 27% | [6] 17.5% | [7] 55.2% | [8] 43.6%

CCCCCCCCNC(=O)c1ccc(Cn2c(CCCC)nc3c(N)nc4ccccc4c32)cc1
active: [1] -38.2% | [3] -83.1% | [4] -39.6% | [5] -78% | [6] -84.2%
inactive: [2] 92.7% | [7] 15.5% | [8] 42.1%

Oc1ccccc1/C=N/Nc1nc(N/N=C/c2ccccc2O)nc(N2CCOCC2)n1
inactive: [1] 46.1% | [2] 76.3% | [3] 58.9% | [4] 38.5% | [5] 40% | [6] 19.2% | [7] 58.9% | [8] 52.7%

Oc1ccc(CSc2nnc(-c3ccc(Oc4ccccc4)cc3)o2)c2cccnc12
active: [1] 7.85% | [4] 2.32% | [6] 1.74% | [8] 9.88%
inactive: [2] 49.8% | [3] 29.9% | [5] 16% | [7] 29.4%

CCOC(=O)c1c(Nc2ccccc2)nn2c(-c3ccc(OC)c(OC)c3)ccnc12
inactive: [1] 41.3% | [2] 112% | [3] 69.6% | [4] 40.9% | [5] 55% | [6] 42.7% | [7] 52.2% | [8] 44.9%

— PubChem BioAssay (NCI)
